Data as given in ChEMBL document CHEMBL4513216, “Probing the Open Global Health Chemical Diversity Library for Multistage-Active Starting Points for Next-Generation Antimalarials” (ACS Infect Dis, 2020).
Among all 69,000 compounds or so, about 8,600 (12%) showed an effect of 50% or more. Only a selection was taken, and strong results are over-represented in it overall.

test system: Plasmodium berghei; assay: Screen against P. berghei liver stage (PbLuc), transformed with Luciferase, at 10uM; format: functional, HepG2; conditions: tested at 10 uM

Row | Structure (SMILES) | INHIBITION [%]
1 | Cc1ccc(-c2noc(C3CCN3C(=O)c3ccn(C)n3)n2)s1 (stereo not given) | 23.95
2 | CN(C)C(=O)N[C@H]1CN(Cc2ccc3c(c2)OCO3)[C@@H]2CCCO[C@H]12 | 27.2
3 | O=C(c1cccnc1)N1CC[C@H](OCC2CC2)[C@@H]1Cc1cccnc1 | 34.8
4 | CCN1CCO[C@]2(CCC[C@H]2COCc2csc(C)n2)C1 | 52.9
5 | Cc1ccc(C2CN(C(=O)c3c(C)cc(C)[nH]c3=O)CCO2)c(C)c1 (stereo not given) | 55
6 | COc1ccccc1C(C)Nc1ncc(C(N)=O)cc1Cl (stereo not given) | -7.25
7 | O=C1C[C@@H]2CC[C@H](CN1)N2c1cc(-c2ccccc2F)nc2ccnn12 | -7.53
8 | Cc1cc(O)c(OCC(=O)/N=c2\[nH]c(C)c(C)s2)cn1 | -69.4
9 | CCC(=O)Nc1ccc2c(ccn2CC(=O)N(CC)CC)c1 | 8.4
10 | CN1CCN(Cc2cnc3n2CCN(CCc2ccccc2)C3)CC1 | -18.2
11 | Cc1cc(-c2ccccc2C(=O)O)nc(C2CCCCN2C)n1 (stereo not given) | 59
12 | CN(C)c1nccc(N2CCO[C@H]3CN(Cc4ccco4)C[C@H]32)n1 | -23.4
13 | Cc1cc(-c2nn3c(C4CC4)nnc3s2)on1 | -6.47
14 | O=c1[nH][nH]c2cn(-c3ccc(Br)cc3)c(=O)n12 | 46.4
15 | Cc1nn(C)c2nc(-c3ccccn3)nc(NC[C@@H]3CCCO3)c12 | 10.4
16 | CCO[C@H]1CC[C@H]2[C@H]1OCCN2C(=O)COc1ccccc1 | 34.9
17 | Cc1nc2ccc(CN3CC4(CCOC4)CCC3=O)cc2[nH]1 (stereo not given) | 67.4
18 | CCNC(=O)[C@@H]1C[C@@H](N)CN1C(=O)c1[nH]c2ccccc2c1CC | 11.5
19 | Cc1ccccc1-n1c(C)cc(=O)[nH]c1=O | 33.4
20 | CCN(CC(=O)N(C)C)S(=O)(=O)c1cnc2c(c1)c(C)nn2C | 51.1
21 | CN(C)c1cc(CNC(=O)Nc2ccc(F)cc2)ccn1 | 17.8
22 | CN(C)C(=O)COCc1nnc2n1CCN(Cc1ccoc1)C2 | 45.8

Row | Structure (SMILES) | INHIBITION [%]
23 | CNC(=O)c1[nH]nc2ccc(I)cc12 | 77.7
24 | Cc1nc2c(c(C)c1CC(=O)NCc1ccco1)c(=O)[nH]n2C | 13.6
25 | CS(=O)(=O)NCC1CCCCN1C(=O)c1csc(-c2ccsc2)n1 (stereo not given) | -89.3
26 | COc1ccccc1CCNC(=O)CC1(Cn2cnnn2)CCCCC1 | 48.2
27 | CCNc1nc2cn(-c3ccc(Cl)cc3)c(=O)c-2c[nH]1 | -64.5
28 | Cc1cnn(CC2CN(Cc3ccc(C(N)=O)cc3)CCO2)c1 (stereo not given) | 37.4
29 | C=C(C)COc1cccc(CNC(CC)c2ccnn2C)c1 (stereo not given) | 66.6
30 | CN(C(=O)Cn1nc(-c2ccc(Br)cc2)ccc1=O)C1CCS(=O)(=O)C1 (stereo not given) | -29.2
31 | CCC(Nc1nccc(C2CCCC2)n1)c1ccncc1 (stereo not given) | 84.1
32 | CN(C)C(=O)COCc1cncc2c1CCN(C1CCOCC1)C2 | 4.68
33 | NC(=O)CCC1CCCN(c2ccc3c(Cl)ccnc3c2F)C1 (stereo not given) | 38
34 | Cc1c(-c2cc(-c3cnn(C)c3C)n(CC(=O)NC3CC3)n2)cnn1C | 45.4
35 | CS(=O)(=O)NCC1CCCCN1C(=O)c1ccc(Br)s1 (stereo not given) | -50.5
36 | CCCC(=O)N(C)c1cccc2ncccc12 | 77.8
37 | Cc1cc(-c2cnc(NC3CCCCC3)nc2-c2ccco2)on1 | 60.5
38 | CCC1=N[C@@]2(CC[C@@H]3CN(Cc4ccccc4C)C[C@@H]32)C(=O)N1 | 37.8
39 | c1ccc2nc(N3CCCC3c3nnc4n3CCCCC4)cnc2c1 (stereo not given) | 42.8
40 | CN(C)c1cnn(CC(=O)N2Cc3ccccc3C2)c(=O)c1 | 31.4
41 | CNc1cncc(C2CCCN2S(=O)(=O)c2ccc(F)cc2)n1 (stereo not given) | 35.2
42 | Cn1cc(CN2CC[C@H]3O[C@H](C(=O)Nc4cnccn4)CC[C@H]32)cn1 | 30.3
43 | Cc1nc(N2CCC3(CCOC3)C2)c2cc[nH]c2n1 (stereo not given) | 71.1
44 | CC(=O)Nc1ccc(CN2C[C@@H]3CC[C@H]2CN(c2ncccn2)C3)cc1 | -8

Row | Structure (SMILES) | INHIBITION [%]
45 | CO[C@H]1CCN(c2nnc(C)s2)C[C@@H]1Cc1cccc(C)c1 | 24.9
46 | Cc1ccc(C)c(CS(=O)(=O)CC(=O)NCCCOC(C)C)c1 | -2.19
47 | COc1cc(-c2nc3c([nH]2)CCCNC3=O)ccc1OC(C)C | -125
48 | Cc1csc(CCNC(=O)C2CCN(CC(N)=O)CC2)n1 | -23.5
49 | Cc1ocnc1CNC(=O)Nc1ccc(N2CCOC(C)C2)cc1 (stereo not given) | 25.8
50 | CN1CCCC(c2nc3c([nH]2)CC(C)(C)CNC3=O)C1 (stereo not given) | -67.3
51 | Cc1ccoc1C1=NNC(=CN2CCn3c(C)nnc3C2)O1 | -21.7
52 | CCOC(=O)[C@]12CCCN(Cc3ccco3)C[C@H]1CN(S(C)(=O)=O)C2 | 6.67
53 | Cc1nnc2n1CCN(CC(O)CN1CCC(C)CC1)C2 (stereo not given) | 78.2
54 | OC(CNc1ncnc2c1CCNCC2)C(F)(F)F (stereo not given) | 13.6
55 | CNC(=O)Cc1csc(NC(=O)C2CSCCC(=O)N2)n1 (stereo not given) | 50.2
56 | CCN(C1CCN(c2cccc(F)c2C(C)=O)CC1)S(C)(=O)=O | 20.4
57 | Cc1nn(C)c2ncc(S(=O)(=O)N3CCCC(C)CC3)cc12 (stereo not given) | 45.1
58 | O=C(CCCc1ccc(Cl)cc1)N1CCC(c2nnc[nH]2)CC1 | 20.9
59 | Cc1cc2cc(NC(=O)Cn3ncc(N4CCCC4)cc3=O)ccc2o1 | 30.3
60 | COCCN1CCO[C@@H]2CN(C(=O)NCc3cccnc3)CC[C@@H]2C1 | 29.8
61 | CS(=O)(=O)N1Cc2nccn2CC(CNC(=O)c2cccnc2)C1 (stereo not given) | 2.79
62 | CC1CCCCN1Cc1ccc(-c2ccccc2C(=O)O)cc1 (stereo not given) | 25.3
63 | CN(C)c1nccc(N(C)C2CCCCC2)n1 | 25.5
64 | CN(CC(=O)N1CCCN(Cc2cscn2)CC1)c1cnccn1 | 13.9
65 | CSCc1cc(F)ccc1CNC(=O)N1CCC(CO)CC1 | 56.6
66 | O=C(NCCN1CCOCC1)NCc1ncc(-c2ccccc2)o1 | 2.37

Row | Structure (SMILES) | INHIBITION [%]
67 | NC(=O)c1c(-c2ccc(Cl)cc2Cl)csc1NC(=O)CCC(=O)O | 44.9
68 | CC(C#N)CSc1ccccc1NCC(=O)NCc1ccccc1 (stereo not given) | 14.2
69 | Cc1cccnc1NC(=O)NC(CCO)C(C)(C)C (stereo not given) | 28.3
70 | CCCC(=O)N1Cc2ccccc2CC2(CCN(C)C2)C1 (stereo not given) | 40
71 | CN(CCSc1ccccc1)C(=O)C(c1cccnc1)N1CCOCC1 (stereo not given) | 19.4
72 | CCOc1cccc2c1OCC(=O)N(c1ccc3c(c1)OCO3)C2 | 14.9
73 | Cc1ncc(CNCC(=O)NC2CCCCC2)n1-c1ccccc1 | 65
74 | Cc1nc(-c2cccc(N3CCC(NC4CCOCC4)CC3)c2)cs1 | 37.7
75 | CN(C)C(=O)CN1CCCC1c1nc(N)ncc1-c1ccc(F)cc1 (stereo not given) | 34
76 | CN(c1ncccc1CNC(=O)c1cscn1)C1CCCCC1 | 26
77 | CSc1ccccc1CN1CCn2nc(CNC(=O)N(C)C)cc2C1 | 4.97
78 | CN1CCC/C1=N\S(=O)(=O)c1ccc(NC(=O)Cc2cccs2)cc1 | -6.14
79 | CC(C)CCNC(=O)c1sccc1N(C)S(=O)(=O)c1ccccc1 | 0
80 | CN1CCN(C(=O)C2CCCN(c3cccnn3)C2)CC1 (stereo not given) | 42.4
81 | Cc1n[nH]c(C)c1C1CCCN1C(=O)NCC(=O)NC(C)(C)C (stereo not given) | 43.3
82 | Cc1ccsc1-c1cccc(-c2ccn(CC3CCNC3)n2)c1 (stereo not given) | 72.6
83 | O=C(NCc1cccnc1)[C@H]1CC[C@@H]2[C@@H](CCN2c2ncccn2)O1 | 74.2
84 | CN(C)Cc1nn(C)c2c1CCN(C(=O)CC1CC1)C2 | -4.99
85 | CCC(C(=O)NCc1csc(N2CCOCC2)n1)n1cccn1 (stereo not given) | 57.5
86 | Fc1ccc(-c2nc(CN3CCCC3Cn3cncn3)co2)cc1 (stereo not given) | 4.71
87 | COc1cn(CC(N)=O)c(CSc2nc(C)cc(C)n2)cc1=O | 24
88 | O=C(CS(=O)(=O)Cc1cc(Cl)c2c(c1)OCCCO2)NCC1CC1 | 60.5

Row | Structure (SMILES) | INHIBITION [%]
89 | O=C(NC1CC1)c1ccc2ccc(N3CCN(CC4CC4)CC3)n2c1 | 34.9
90 | O=C1CCC(C(=O)N2CCOC(Cc3ccccc3Cl)C2)=NN1 (stereo not given) | 71.1
91 | CN(CC(O)C(F)(F)F)C(=O)Nc1cccc(N2CCCC2)c1 (stereo not given) | -16.4
92 | CC(CCCC(C)(C)O)Nc1ccc(-c2nccn2C)nn1 (stereo not given) | 60.4
93 | Fc1cnc(N2CC[C@@H]3O[C@@H](COCc4ccccn4)CC[C@@H]32)nc1 | 18.5
94 | Nc1nccc(N2CCC(c3cc(Cc4ccccc4)n[nH]3)CC2)n1 | 78.8
95 | Cc1nc(C)n(C2CCCN(C(=O)c3ncoc3C(C)C)C2)n1 (stereo not given) | 38.5
96 | CCCN(Cc1cnc2ccccc2n1)Cc1ccccc1OC | 61.9
97 | CCc1cc(=O)n(CC(=O)N2CCCC2)c(-c2cccc(F)c2)n1 | 46.6
98 | CCC(C)NC(=O)CCNC(=O)Nc1ccc(-n2cncn2)c(F)c1 (stereo not given) | 22.69
99 | Cc1nn(CCO)cc1CN1CCCN(C2CCCC2)CC1 | 12.8
100 | CCn1cc(CN(C)S(=O)(=O)c2cnn(C)c2)cn1 | 7.66
101 | CC(Cn1cccn1)NCc1nc(-c2ccccn2)no1 (stereo not given) | -62.7
102 | CCn1nc(C)c2nc(C)nc(N(C)Cc3ccco3)c21 | 43.3
103 | O=C1NCC2(CCCN(C(=O)c3c[nH]nc3-c3cccs3)C2)O1 (stereo not given) | 6.29
104 | COCCNC(=O)NC1(c2nc(-c3ccncc3)no2)CCCCC1 | 56.3
105 | O=C(c1cnccn1)N1CCc2ncnc(-c3cccnc3)c2CC1 | 32.7
106 | Cc1ccc(CN(CC(=O)N2CCOC(C)C2)C2CC2)cc1 (stereo not given) | -59.4
107 | COc1ccc(CN2CCC(O)CC2)c(OC)c1 | 1.81
108 | COCCNC(=O)C(C)N1CCN(C)CC1 (stereo not given) | 4.41
109 | CC(C)c1noc(C(C)N2CCC(c3nc4ccccc4[nH]3)CC2)n1 (stereo not given) | 36.5
110 | O=C(COc1cccc2c1CCC2=O)NCC(F)(F)F | 20
